In the supplement of paper PMC7366291:
Where a name gives a salt, the structure may show the parent alone. ± gives the standard deviation of the averaged measurements.

The compounds below were run on Danio rerio Tg(wt1b:EGFP) embryo, pronephros (assay: pronephric angle neck segment to proximal convoluted tubule (mean of left and right), fold change vs DMSO control; higher = larger pronephric angle). Details: 25 µM; exposure: 24-48 hpf.
Outline: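 Using a Fiji macro, distances and angles were calculated from 16 reference points set by hand on maximum projections of pronephroi imaged dorsally (470 nm, 10 z-slices) in agarose-filled 96-well plates. The dechorionated Tg(wt1b:EGFP) zebrafish embryos had received 25 μM compound in 0.5% DMSO in HEPES-buffered E3 with 0.003% PTU from 24 to 48 hpf at 28.5°C. Values more than 2 SD from a feature's mean were excluded. Each feature appears as a fold change over the mean of DMSO-treated embryos from the same day.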

| SMILES | pronephric angle neck segment |
| --- | --- |
| CC1(C)O[C@@H]2C[C@H]3[C@@H]4CCC5=CC(=O)C=C[C@]5(C)[C@H]4[C@@H](O)C[C@]3(C)[C@]2(C(=O)CO)O1 [Desonide] | 1.04 ± 0.13 |
| NNC(=O)c1ccncc1 [Isoniazid] | 0.978 ± 0.02 |
| O=c1[nH]c(=O)n(C2CCCO2)cc1F (stereo not given) [Tegafur] | 0.991 ± 0.041 |
| CN1CCOC(c2ccccc2)c2ccccc2C1 (stereo not given) [Nefopam hydrochloride] | 1.02 ± 0.012 |
| COc1ccc(/C=C/C(=O)Nc2ccccc2C(=O)O)cc1OC [Tranilast] | 1.139 ± 0.0021 |
| NS(=O)(=O)c1cc(C(=O)O)c(NCc2ccco2)cc1Cl [Furosemide] | 1.015 ± 0.01 |
| C[N+](C)(C)CCCCCC[N+](C)(C)C [Hexamethonium dibromide dihydrate] | 0.997 ± 0.041 |
| CCn1cc(C(=O)O)c(=O)c2cnc(N3CCNCC3)nc21 [Pipemidic acid] | 0.9737 ± 0.0064 |
| c1ccc2c(CC3=NCCN3)cccc2c1 [Naphazoline hydrochloride] | 1.006 ± 0.0059 |
| CN(C)CCC(c1ccc(Cl)cc1)c1ccccn1 (stereo not given) [Chlorpheniramine maleate] | 0.969 ± 0.0027 |
| COc1ccc(CN2CCN(C(c3ccc(F)cc3)c3ccc(F)cc3)CC2)c(OC)c1OC [Lomerizine hydrochloride] | 0.99 ± 0.019 |
| CN(C)CCC=C1c2ccccc2COc2ccccc21 [Doxepin hydrochloride] | 1.01 ± 0.076 |
| CCN(CC)CCNc1ccc(CO)c2sc3ccccc3c(=O)c12 [Hycanthone] | 0.977 ± 0.059 |
| Nc1ccccc1S(N)(=O)=O [2-Aminobenzenesulfonamide] | 1.052 ± 0.00059 |
| C[C@@H](O)[C@H]1C(=O)N2C(C(=O)O)=C(SCCNC=N)C[C@H]12 [Imipenem] | 0.951 ± 0.015 |
| CCOc1ccccc1OC(c1ccccc1)C1CNCCO1 (stereo not given) [Reboxetine mesylate] | 0.99 ± 0.0046 |
| CC(C)(O)c1ccccc1CC[C@@H](SCC1(CC(=O)O)CC1)c1cccc(/C=C/c2ccc3ccc(Cl)cc3n2)c1 [Montelukast] | 1.04 ± 0.026 |
| CN(C)C/C=C(/c1ccc(Br)cc1)c1cccnc1 [Zimelidine dihydrochloride monohydrate] | 0.971 ± 0.055 |

| SMILES | pronephric angle neck segment |
| --- | --- |
| Cc1ccc(S(=O)(=O)NC(=O)NN2CC3CCCC3C2)cc1 (stereo not given) [Gliclazide] | 0.982 ± 0.011 |
| CN[C@H](CC(C)C)C(=O)N[C@H]1C(=O)N[C@@H](CC(N)=O)C(=O)N[C@H]2C(=O)N[C@H]3C(=O)N[C@H](C(=O)N[C@H](C(=O)O)c4cc(O)cc(O)c4-c4cc3ccc4O)[C@H](O)c3ccc(c(Cl)c3)Oc3cc2cc(c3O[C@@H]2O[C@H](CO)[C@@H](O)[C@H](O)[C@H]2O[C@H]2C[C@](C)(N)[C@H](O)[C@H](C)O2)Oc2ccc(cc2Cl)[C@H]1O [Vancomycin hydrochloride] | 1.06 ± 0.077 |
| CC(C)NCC(O)c1ccc2ccccc2c1 (stereo not given) [Pronethalol hydrochloride] | 1.03 ± 0.06 |
| CC1CS(=O)(=O)CCN1/N=C/c1ccc([N+](=O)[O-])o1 (stereo not given) [Nifurtimox] | 0.938 ± 0.045 |
| c1ccc(C2CN3CCSC3=N2)cc1 (stereo not given) [Tetramisole hydrochloride] | 0.94 ± 0.035 |
| COC1=CC(=O)C[C@@H](C)[C@]12Oc1c(Cl)c(OC)cc(OC)c1C2=O [Griseofulvin] | 0.947 ± 0.01 |
| Cc1ncc([N+](=O)[O-])n1CC(O)CCl (stereo not given) [Ornidazole] | 0.985 ± 0.027 |
| Cc1noc(NS(=O)(=O)c2ccc(N)cc2)c1C [Sulfisoxazole] | 0.97 ± 0.044 |
| C[C@@]1(O)CCOC(=O)C1 [Mevalonic-D, L acid lactone] | 1.062 ± 0.0042 |
| Clc1cccc(Cl)c1NC1=NCCN1 [Clonidine hydrochloride] | 0.96 ± 0.067 |
| CC(=O)N(O)CCCCCNC(=O)CCC(=O)N(O)CCCCCNC(=O)CCC(=O)N(O)CCCCCN [Deferoxamine mesylate] | 1.01 ± 0.018 |
| COC(=O)C1=C(C)NC(C)=C(C(=O)OC)C1c1ccccc1[N+](=O)[O-] [Nifedipine] | 1.33 ± 0.09 |
| COc1ccc(-c2ccc(=N)n(CCCC(=O)O)n2)cc1 [Gabazine bromide] | 1.02 ± 0.026 |
| CCN(CC)C(=O)Nc1ccc(OCC(O)CNC(C)(C)C)c(C(C)=O)c1 (stereo not given) [Celiprolol hydrochloride] | 0.964 ± 0.046 |
| CCN(CC)CCCC(C)Nc1ccnc2cc(Cl)ccc12 (stereo not given) [Chloroquine diphosphate] | 0.991 ± 0.019 |
| CN(C)CCCN1c2ccccc2CCc2ccccc21 [Imipramine hydrochloride] | 0.996 ± 0.041 |
| CNCCC(Oc1ccc(C(F)(F)F)cc1)c1ccccc1 (stereo not given) [Fluoxetine hydrochloride] | 1.04 ± 0.054 |
